Results on eight compounds are retold here after PubChem BioAssay (NCATS).

SMILES strings stand for the structures. Values without a mark were called inactive. Records with an inconclusive call do not appear. Activity calls are given as the source filed them. Unless noted, the call rests on the fitted dose curve; in most records, active means well fitted curve in either direction with a large enough effect (not every such curve was filed as active); inconclusive means small, poorly fitted or top-dose-only effect, or another doubt; inactive means flat fitted curve, though single readings scatter. Where only a bound is given, the exact number is not on record here.

The target of test [1] is Lysosomal acid glucosylceramidase (Homo sapiens) (UniProt P04062). As to the kind of experiment: Glucocerebrosidase-p2 (AID 348; in the data active means potency below about 10 µM; further: potency means the concentration at half of the fitted maximal effect). The following applies: purified GBA, blue fluorogenic substrate, 40 min. The method in brief: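 Normal human glucocerebrosidase (0.2 nM) with blue fluorogenic substrate (80 uM final) in citrate/phosphate pH 5.9 with 10mM sodium taurocholate, 0.01% tween-20; 40 min RT, NaOH/glycine stop; fluorescence Ex 365/Em 440; AC50 from a titration from 0.6 nM upwards.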
Sequence of Lysosomal acid glucosylceramidase (Homo sapiens) (P04062 whole entry, looked up): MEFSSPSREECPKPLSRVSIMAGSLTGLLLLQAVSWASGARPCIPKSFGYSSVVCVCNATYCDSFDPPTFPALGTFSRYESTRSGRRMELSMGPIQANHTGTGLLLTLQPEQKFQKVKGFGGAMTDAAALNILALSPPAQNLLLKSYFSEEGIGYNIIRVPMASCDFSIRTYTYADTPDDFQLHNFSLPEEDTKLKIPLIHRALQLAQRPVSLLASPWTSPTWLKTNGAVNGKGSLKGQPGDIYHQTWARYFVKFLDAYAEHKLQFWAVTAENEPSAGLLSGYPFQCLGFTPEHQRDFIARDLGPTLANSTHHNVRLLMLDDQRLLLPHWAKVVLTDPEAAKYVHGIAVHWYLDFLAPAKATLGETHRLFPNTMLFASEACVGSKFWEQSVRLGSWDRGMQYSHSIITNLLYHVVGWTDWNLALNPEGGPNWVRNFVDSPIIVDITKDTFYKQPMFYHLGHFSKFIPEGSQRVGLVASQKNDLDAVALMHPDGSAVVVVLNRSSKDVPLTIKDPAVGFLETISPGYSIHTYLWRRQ

Test [2] can be described thus: AP1 Signaling Pathway (AID 357). Further: on the % scale 0 is the no-effect control and ±100 the full control effect. As to conditions: ME-180 AP-1-bla reporter, EGF-induced, beta-lactamase ratio, 5 h; at 7.69 µM (top of the series) unless noted. An outline of the steps: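 Read-out was the 460nm/530nm emission ratio (excitation 405nm) after CCF4 loading for 2.5 hours at room temperature. Cells carried an AP-1-driven beta-lactamase reporter, were stimulated with EC50 EGF plus compound for 5 hours, and AC50 values came from titrations.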

The nature of test [3]: NFAT Signaling Pathway (AID 444).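 Further: carbachol stimulus at about its EC50 of 1 µM final; on the % scale 0 is the no-effect control and ±100 the full control effect.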 As to conditions: Jurkat NFAT-bla M1, carbachol, beta-lactamase ratio, 5 h; at 7.69 µM (top of the series) unless noted. The method in brief:
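Jurkat cells with NFAT-driven β-lactamase reporter and co-expressed M1 receptor, stimulated with carbachol (final 1 uM, ~EC50), compound titration, 5 h at 37 °C. CCF4 loaded 1 h at RT; 460/530 nm ratio gave %activity and AC50.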

A short description of test [4]: Stat Signaling Pathway (AID 446).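 Further: ME-180 cervical cancer cells given 40 pM IL-6 alongside compound; SIE-controlled beta-lactamase reporter measured as 460/530 nm FRET emission ratio; on the % scale 0 is the no-effect control and ±100 the full control effect.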 The following applies: ME-180 SIE beta-lactamase reporter, IL-6 stimulated, 5 h; at 7.69 µM (top of the series) unless noted. The method in brief: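 FRET read-out (405 nm excitation, 460/530 nm emission) of a beta-lactamase reporter under a STAT-inducible element in ME-180 cervical carcinoma cells. Cells with compound receive 40 pM IL-6 for 5 h. Values are normalised to AC90 stimulation and AC90 JAK-inhibitor controls.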

Test [5] concerns the target Glucocorticoid receptor (Homo sapiens) (UniProt P04150). The test can be described thus: GR-GFP Redistribution (AID 450;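 active means compounds whose dose series gives a full or clear partial fitted curve of increased nuclear translocation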; further: potency means the concentration at half of the fitted maximal effect). As to conditions: U2OS GR-GFP nuclear translocation, laser cytometry, 2 h.
The target is the same in test [6]. The test can be described thus: GR-EFC Redistribution (AID 451; calls by dose curve; further: potency means the concentration at half of the fitted maximal effect). As to conditions: CHO-K1 GR-EFC translocation, beta-gal luminescence, 2 h. An outline of the steps:
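CHO-K1 cells expressing nuclear EA and GR-ED fragments of b-gal; compounds titrated up to 46 uM final, 2 h at 37 C. GR nuclear translocation read as complemented b-gal luminescence after 1 h RT detection.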

Test [7] has as its target 3',5'-cyclic-AMP phosphodiesterase 4B (Homo sapiens) (UniProt Q07343). As to the kind of experiment: qHTS Assay for Inhibitors of PDE-IV (AID 607; active means well fitted activation curve with a large enough effect in the main read-out, with a control signal flat, not every such curve was filed as active; further: % of control where 0% means no effect). The following applies: HEK293 ACTOne CNG channel cells, membrane potential fluorescence; series mostly up to 22.9 µM. The method in brief: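 Cell-based read-out of cAMP via a modified cyclic nucleotide-gated channel and membrane potential dye (535/590 nm) in HEK293 cells expressing PDE4 endogenously. Compounds tested up to 22.9 uM final; 100 uM RO 20-1724 reference.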
Background: Quantitative high-throughput screening tests each substance at several concentrations.

Test [8] concerns the target Cytochrome P450 3A4 (Homo sapiens) (UniProt P08684). As to the kind of experiment: qHTS Assay for Inhibitors and Substrates of Cytochrome P450 3A4 (AID 884; active means well fitted curve in the direction sought with a large enough effect; an effect the other way counts as inactive or inconclusive; further: potency means the concentration at half of the fitted maximal effect; nearly all actives have a fitted effect of over 50% in size). The following applies: recombinant CYP3A4, Luciferin-PPXE luminescence; series mostly up to 57.1 µM. The method in brief: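 Luminescent readout of luciferin produced by CYP3A4 (20 nM) dealkylation of Luciferin-PPXE, 25 uM (its KM). NADPH-driven reaction ran 60 min at RT after 10 min compound preincubation; data scaled to 57 uM ketoconazole as 100% inhibition.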

Test [9] has the same target. As to the kind of experiment: qHTS Assay for Activators of Cytochrome P450 3A4 (AID 885; active means well fitted curve in the direction sought with a large enough effect; an effect the other way counts as inactive or inconclusive; further: nearly all actives have a fitted effect of over 65% in size). The following applies: recombinant CYP3A4, Luciferin-PPXE luminescence, 60 min; series mostly up to 11.4 µM. The method in brief:
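Luminescent readout of luciferin formed from 25 uM Luciferin-PPXE (KM level) by 20 nM CYP3A4 in 200 mM KPO4, with 60 min NADPH-driven reaction at room temperature after 10 min compound exposure. Ketoconazole (57 uM) defined 100% inhibition.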

In test [10] the target is Cytochrome P450 2C19 (Homo sapiens) (UniProt P33261). The test can be described thus: qHTS Assay for Inhibitors and Substrates of Cytochrome P450 2C19 (AID 899; active means well fitted curve in the direction sought with a large enough effect; an effect the other way counts as inactive or inconclusive; further: potency means the concentration at half of the fitted maximal effect; nearly all actives have a fitted effect of over 60% in size). The following applies: recombinant CYP2C19, luciferin-H EGE luminescence; series mostly up to 11.4 µM. An outline of the steps: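 5 nM human CYP2C19 with 10uM Luciferin-H EGE (at KM) in 50mM KPO4, compound preincubated 10 min at 37C, then NADPH regeneration for 60 min at 37C. Luciferin read by luminescence after detection reagent; normalized to 57uM ketoconazole as full inhibition.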
Sequence of Cytochrome P450 2C19 (Homo sapiens) (P33261 whole entry, looked up): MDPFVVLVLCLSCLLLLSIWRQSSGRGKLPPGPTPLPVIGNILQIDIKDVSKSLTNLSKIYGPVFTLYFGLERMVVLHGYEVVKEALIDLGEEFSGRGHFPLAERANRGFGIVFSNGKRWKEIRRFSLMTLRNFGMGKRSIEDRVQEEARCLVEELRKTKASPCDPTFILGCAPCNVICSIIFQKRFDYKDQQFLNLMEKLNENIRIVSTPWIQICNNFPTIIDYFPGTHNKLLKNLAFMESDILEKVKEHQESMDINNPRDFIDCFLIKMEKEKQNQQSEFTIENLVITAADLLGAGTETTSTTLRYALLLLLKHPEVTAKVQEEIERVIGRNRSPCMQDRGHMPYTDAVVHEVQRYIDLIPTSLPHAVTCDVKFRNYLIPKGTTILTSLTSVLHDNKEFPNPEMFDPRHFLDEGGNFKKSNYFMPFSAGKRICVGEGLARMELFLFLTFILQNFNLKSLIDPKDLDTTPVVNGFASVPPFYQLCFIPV

Test [11] addresses Mitogen-activated protein kinase 10 (Mus musculus) (UniProt Q61831). As to the kind of experiment: JNK3 AlphaScreen Assay (AID 530).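 Further: kinase came from lysate of stimulated human HepG2 cells; signal reports phosphorylation of biotinylated GST-cJun 1-79 at Ser73 with 10 µM ATP; on the % scale 0 is the no-effect control and ±100 the full control effect.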 The following applies: JNK3 lysate, c-Jun phosphorylation; series mostly up to 11.4 µM. An outline of the steps:
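HepG2 lysate (IL-1b/TNFa pre-activated) + biotin-GST-cJun 1-79 + anti-pSer73 cJun; cpd titration, 15 min RT; ATP 10 uM start; Tris pH 7.6, MgCl2, DTT, vanadate; beads in EDTA buffer; AlphaScreen.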
Background: Bead proximity is the source of the signal in Alpha formats.

The nature of test [12]: Confirmation and Secondary Assay for Modulators of Hemoglobin Beta Chain Splicing at IVS2 654 locus (AID 910; active means well fitted curve in the direction sought with a large enough effect; an effect the other way counts as inactive or inconclusive;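 further: HeLa cells stably carrying EGFP split by mutant beta-globin IVS2-654 intron; % of control where 0% means no effect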). As to conditions: HeLa EGFP-654 splicing reporter, GFP fluorescence, 48 h; series mostly up to 38.3 µM. An outline of the steps:
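HeLa cells stably expressing EGFP interrupted by β-globin IVS2-654 intron, seeded overnight in Opti-MEM/2% FCS, then treated 2 days at 37 °C. Restored splicing read as total peak GFP intensity per well by laser scanning cytometry (488 nm excitation, 500–520 nm emission); 500 nM antisense PNA as control.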

A short description of test [13]: Confirmation and Secondary Assay for Modulators of Hemoglobin Beta Chain Splicing at IVS2 705 locus (AID 930; active means well fitted curve in the direction sought with a large enough effect; an effect the other way counts as inactive or inconclusive;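 further: HeLa cells stably expressing the EGFP-705 splicing reporter; GFP fluorescence per well restored by corrected splicing of the IVS2-705 intron in EGFP; % of control where 0% means no effect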). As to conditions: HeLa EGFP-705 splicing reporter, GFP fluorescence, 48 h; series mostly up to 38.3 µM. The method in brief: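 Per-well GFP, captured at 1 x 8 µm resolution with 488 nm excitation, served as the read-out for HeLa EGFP-705 cells incubated 2 days with test compound versus DMSO.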

The nature of test [14]: qHTS Assay for Identification of Small Molecule Agonists for Hypoxia Response Element Signaling Pathway (AID 914; active means well fitted activation curve with a large enough effect in the signal ratio, with a control signal flat, not every such curve was filed as active; the % refers to the signal ratio; further: % of control where 0% means no effect). As to conditions: ME-180 (cervical carcinoma) HRE-bla reporter, beta-lactamase ratio, CoCl2, 17 h; activation: hits give high values. An outline of the steps:
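In Opti-MEM containing 0.5% dialyzed FBS and 10 mM HEPES, ME-180 HRE-bla cells received a compound titration and EC50 CoCl2. They were incubated 17 hours, then CCF4-loaded 2.5 hours at room temperature before ratio reading.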

Sequence of Glucocorticoid receptor (Homo sapiens) (P04150 whole entry, looked up): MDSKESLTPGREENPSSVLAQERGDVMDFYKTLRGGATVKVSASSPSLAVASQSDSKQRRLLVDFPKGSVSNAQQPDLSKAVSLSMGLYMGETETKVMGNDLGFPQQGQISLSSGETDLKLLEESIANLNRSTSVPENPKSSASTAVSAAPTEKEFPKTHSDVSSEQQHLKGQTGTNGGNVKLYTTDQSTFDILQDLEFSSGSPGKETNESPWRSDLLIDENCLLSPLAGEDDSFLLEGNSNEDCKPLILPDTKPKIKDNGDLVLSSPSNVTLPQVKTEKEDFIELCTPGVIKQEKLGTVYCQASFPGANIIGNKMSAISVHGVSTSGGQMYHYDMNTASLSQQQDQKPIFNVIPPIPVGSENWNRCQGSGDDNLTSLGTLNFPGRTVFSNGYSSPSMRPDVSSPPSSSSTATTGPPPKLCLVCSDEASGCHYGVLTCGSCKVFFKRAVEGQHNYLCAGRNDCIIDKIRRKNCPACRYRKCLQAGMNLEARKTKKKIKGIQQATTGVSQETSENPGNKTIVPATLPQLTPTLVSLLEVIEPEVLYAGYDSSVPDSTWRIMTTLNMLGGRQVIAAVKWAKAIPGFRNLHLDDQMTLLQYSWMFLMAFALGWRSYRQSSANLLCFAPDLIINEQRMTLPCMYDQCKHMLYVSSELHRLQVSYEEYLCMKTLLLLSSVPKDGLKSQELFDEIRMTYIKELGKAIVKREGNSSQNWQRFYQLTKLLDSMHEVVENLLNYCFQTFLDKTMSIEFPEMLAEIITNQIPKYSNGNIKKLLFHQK
Sequence of Cytochrome P450 3A4 (Homo sapiens) (P08684 whole entry, looked up): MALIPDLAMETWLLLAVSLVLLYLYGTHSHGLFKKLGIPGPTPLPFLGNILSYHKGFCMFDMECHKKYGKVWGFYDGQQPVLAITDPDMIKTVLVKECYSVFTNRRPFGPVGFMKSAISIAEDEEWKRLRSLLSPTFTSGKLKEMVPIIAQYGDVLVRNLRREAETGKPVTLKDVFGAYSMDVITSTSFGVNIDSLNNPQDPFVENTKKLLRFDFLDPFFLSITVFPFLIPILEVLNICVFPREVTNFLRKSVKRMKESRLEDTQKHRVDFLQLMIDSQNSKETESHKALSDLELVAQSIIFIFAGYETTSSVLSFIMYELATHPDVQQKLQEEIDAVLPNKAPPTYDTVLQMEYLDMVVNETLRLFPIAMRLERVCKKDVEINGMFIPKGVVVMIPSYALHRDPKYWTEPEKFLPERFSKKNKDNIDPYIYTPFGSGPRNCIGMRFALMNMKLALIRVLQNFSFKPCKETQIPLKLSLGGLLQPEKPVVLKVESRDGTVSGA
Sequence of 3',5'-cyclic-AMP phosphodiesterase 4B (Homo sapiens) (Q07343 whole entry, looked up): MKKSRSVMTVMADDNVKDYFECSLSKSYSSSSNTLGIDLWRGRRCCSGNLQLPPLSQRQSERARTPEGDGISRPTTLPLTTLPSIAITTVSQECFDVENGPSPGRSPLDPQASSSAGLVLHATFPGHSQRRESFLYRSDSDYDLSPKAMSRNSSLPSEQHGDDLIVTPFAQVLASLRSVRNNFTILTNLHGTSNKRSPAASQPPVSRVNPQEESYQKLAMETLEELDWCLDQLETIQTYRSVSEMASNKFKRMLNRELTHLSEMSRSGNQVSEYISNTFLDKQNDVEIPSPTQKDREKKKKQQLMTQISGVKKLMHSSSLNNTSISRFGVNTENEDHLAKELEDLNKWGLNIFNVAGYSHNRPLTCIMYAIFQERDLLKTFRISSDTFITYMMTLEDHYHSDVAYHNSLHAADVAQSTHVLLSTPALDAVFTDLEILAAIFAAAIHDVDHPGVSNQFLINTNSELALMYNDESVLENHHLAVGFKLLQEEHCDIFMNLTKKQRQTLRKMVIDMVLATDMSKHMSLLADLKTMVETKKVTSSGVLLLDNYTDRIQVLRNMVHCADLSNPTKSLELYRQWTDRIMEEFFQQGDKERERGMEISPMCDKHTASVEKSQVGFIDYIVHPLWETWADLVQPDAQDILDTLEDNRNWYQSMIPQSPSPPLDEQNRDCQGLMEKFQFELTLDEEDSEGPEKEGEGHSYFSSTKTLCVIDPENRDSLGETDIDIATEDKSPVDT

`CN(CCc1ccccn1)c1ccc2c(c1)C(=O)c1ccccc1-2`: the Potency in test [1] is greater than 2.29 µM; in [5] it was greater than 46 µM; in test [6], greater than 9.22 µM; in [8] it was 3.16 µM (active); in [10], 2.51 µM (active). Moreover, the activity change, negative = inhibition in test [2] was 7.03%; in test [3] it was 0.0317%. For the same compound, the activity, negative = inhibition in test [4] was -7.39%. The Potency entry in [7] and in [9] was “inactive” throughout.
`Cc1cccc(CNc2nc(-c3ccc(C(=O)N(C)C)cc3)nc3ccccc23)c1`: the Potency in test [1] was greater than 11.4 µM; in test [5] it was greater than 46 µM; in test [6], greater than 46 µM. For the same compound, the activity change, negative = inhibition was -29.6% in [2] and 25.2% in [3]. In addition, the activity, negative = inhibition in test [4] was -18.6%. Besides, the Potency result in test [11] is “inactive”. The compound was classed as inactive in test [12] and in test [13].
As for `CN(C)c1ccc(C(c2ccc(N(C)C)cc2)c2ccc([N+](=O)[O-])cc2)cc1`, the Potency was greater than 11.4 µM in [1], greater than 46 µM in test [5] and greater than 9.22 µM in test [6]. The activity change, negative = inhibition in test [2] is 5.91%; in [3], -16.6%. Besides, the activity, negative = inhibition in test [4] is 14.9%. Further, the Potency result in test [7] and in test [9] was “inactive” throughout.
Turning to `NC(=O)CS(=O)C[C@H](N)C(=O)O` (stereo partly specified), the Potency in [1] was greater than 11.4 µM; in [5], greater than 46 µM; in test [6], greater than 9.22 µM. Besides, the activity change, negative = inhibition in test [2] was 23.6%; in test [3] it was 11%. Besides, in test [4], the activity, negative = inhibition was 5.38%. In addition, the Potency entry in test [11] and in [7] was “inactive” in each case. Moreover, the activation in [14] is 18.8%.
As to `COCCn1c(=O)c(-c2ccc(OC)cc2)nc2cnc(Oc3ccccc3)nc21`, the Potency in [1] was greater than 11.4 µM; in [5], greater than 9.22 µM; in test [6], greater than 46 µM. Besides, the activity change, negative = inhibition in [2] was -9.38%; in [3], 12.7%. Also, the activity, negative = inhibition in test [4] is 16.5%. Also, the Potency entry in [7] was “inactive”.
With `C[C@@]12CC(=O)[C@@H]3[C@@H](CCC4=CC(=O)CC[C@]43C)[C@@H]1CC=C2CC(=O)O`, the figures for the Potency in [1], in test [5] and in [6] were greater than 11.4 µM, greater than 46 µM and greater than 9.22 µM, respectively. Moreover, the activity change, negative = inhibition in test [2] was -4.3%; in [3], 23.5%. Further, the activity, negative = inhibition in test [4] is 2.31%. The Potency result in test [11] and in [7] was “inactive” each time. Moreover, the activation in test [14] was -1.62%.
As to `COc1ccc(C(=O)N2CCC3(CC2)CCN(c2ccccn2)CC3)cc1`, the Potency in [1] is greater than 11.4 µM; in test [6], greater than 46 µM. The values for the activity change, negative = inhibition in test [2] and in [3] were -1.45% and -26.9%, respectively. Moreover, the activity, negative = inhibition in test [4] was -10.1%. The Potency result in test [11] and in test [7] was “inactive” in each case.
In the case of `NC(N)=N[C@@H]1C(O)[C@H](N=C(N)N)[C@@H](O)C(O)[C@H]1O` (stereo partly specified), the Potency was greater than 11.4 µM in [1] and greater than 46 µM in test [5]. In addition, the activity change, negative = inhibition in test [2] was -5.59%; in [3], 13.4%. The activity, negative = inhibition in [4] was -0.855%. In addition, the Potency entry in test [11] and in test [7] was “inactive” in each case.
